Experimental data as given in PubChem BioAssay (NCATS).
Several values for one entry are separate records, joined by “and”; a condition that tells them apart may be missing. Equal values may be shown once. Results filed as inconclusive are left out. Where a call stands in place of a potency, no number is given. A structure can be active in one record and inactive in another. Activity calls are given as the source filed them. Calls follow the shape of the dose curve; as a rule, active = well fitted inhibition curve with a large enough effect; inconclusive = small, poorly fitted or top-dose-only effect; inactive = flat fitted curve, though single readings scatter.

assay: P-glycoprotein substrates identified in KB-8-5-11 adenocarcinoma cell line, qHTS therapeutic library screen (AID 1346987); conditions: KB-8-5-11 (P-gp overexpressing) viability, CellTiter-Glo, 72 h; series mostly up to 44.5 µM; also: nearly all actives have a fitted effect of over 65% in size
Excerpt: The ATP-binding cassette transporters P-glycoprotein (P-gp) is known to limit brain penetration of many chemotherapy drugs. […] As such, we developed a high-throughput screen (HTS) to identify substrates of P-gp from a series of chemical libraries including the National Center for Advancing Translational Sciences Pharmaceutical Collection NPC, 2,816 compounds), testing a total of 10,804 compounds, most of which have known mechanisms of action. We used the CellTiter-Glo viability assay to test library compounds against the parental KB-3-1 human cervical adenocarcinoma cell line and the colchicine-selected sub-line KB-8-5-11 that over-expresses P-gp. KB-8-5-11 cells were also tested in the presence of a P-gp inhibitor (tariquidar) to assess reversability of transporter-mediated resistance. Of the tested compounds, a total of 90 P-gp substrates were identified including 55 newly identified P-gp substrates. Substrates were confirmed using an orthogonal killing assay against HEK-293 cells transfected with P-gp. As exemplars, we confirmed that […] (cyclin-dependent kinase inhibitor); AT9283, (Janus kinase 2/3 inhibitor); ispinesib (kinesin spindle protein inhibitor); gedatolisib (PKI-587, phosphoinositide 3-kinase/mammalian target of rampamycin inhibitor); GSK-690693 (AKT inhibitor); and KW-2478 (heat shock protein 90 inhibitor) were substrates , and direct ATPase stimulation was assessed. ABCG2 was also found to confer high levels of resistance to AT9283, GSK-690693 and gedatolisib, while ispinesib, AT7519 and KW-2478 were weaker substrates.
The HeLa derivative cell line, KB-3-1, and its colchicine-selected, P-gp-overexpressing subline, KB-8-5-11 were maintained in DMEM with 10% FCS and Pen/Strep with glutamine at 37 degree C in 5% CO2. For KB-8-5-11 cells, colchicine was added to the medium at a concentration of 100 ng/mL. HEK-293 cells transfected with empty vector (pcDNA) or vector containing human ABCB1 (MDR-19) or ABCG2 (R-5) have been described previously (Robey, Lin, Qiu, Chan & Bates, 2011) and were maintained in EMEM supplemented with 10% FCS, Pen/Strep and glutamine with 2 mg/ml G418 to select for the expression of the transporter. Cultures were confirmed to be free of mycoplasma infection using the MycoAlert Mycoplasma Detection Kit (Lonza, Walkersville, MD). For the screen, assay medium was identical to culture medium except for KB-8-5-11 where colchicine was excluded from the medium.
All cell lines were plated into 1536-well plates at 500 cells/well in 5 uL media. Compounds were then pinned in dose-response using a 1536-head pin tool (Kalypsis, San Diego, CA) and plates were incubated at 37 degree C in 5% CO2 for an additional 72 h. CellTiter-Glo reagent (Promega) was dispensed into the wells, incubated for 5 min and luminescence was read on a ViewLux instrument (Perkin-Elmer). Cytotoxic compounds were defined as those that yielded a curve class of -1.1, -1.2, -2.1, -2.2, -2.3, or -2.4, a maximum response of >50% and an AC50 of < 10 uM. Cherry-picked hits from screening analysis were tested with both the KB pair of cell lines, and the pcDNA (empty vector control) and MDR-19 (P-gp overexpressing) pair were tested, in the absence and presence of tariquidar.
Potency is read from the fitted curve at half-maximal effect.

Compound	Potency	activity change, negative = cytotoxicity
Cn1cc(-c2ccc3nnc(Sc4ccc5ncccc5c4)n3n2)cn1	inactive	
CC(=O)NCCC(=O)N[C@@H](CCC(N)=O)C(=O)N[C@@H](CO)C(=O)N[C@@H](CCC(N)=O)C(=O)N[C@@H](CCC(N)=O)C(=O)N[C@H](C(=O)N[C@@H](Cc1ccccc1)C(=O)N[C@]1(C)CCCCCCC=CCCC[C@@](C)(C(=O)N[C@@H](CCC(N)=O)C(=O)N[C@@H](CC(N)=O)C(N)=O)NC(=O)[C@H](CC(C)C)NC(=O)[C@H](CC(C)C)NC(=O)[C@@H](CCCNC(=N)N)NC(=O)[C@H](Cc2c[nH]c3ccccc23)NC(=O)[C@H](CC(C)C)NC(=O)[C@H](CC(N)=O)NC1=O)[C@H](C)O	inactive	
C[C@H](CCC(=O)O)[C@H]1CC[C@H]2[C@H]3[C@@H](CC[C@]12C)[C@@]1(C)CC[C@@H](O)C[C@H]1C[C@@H]3O	inactive	
CON(C)C(=O)N1N=C(c2cc(F)ccc2F)S[C@]1(CCCN)c1ccccc1	0.0148 µM (active)	
c1ccc(CNc2nc(N3CCOc4ccccc43)nc3c2CCCC3)cc1	inactive	
Nc1ccc(-c2ccc3ncc4ccc(=O)n(-c5cccc(C(F)(F)F)c5)c4c3c2)cn1	1 nM (active) and 36.6 nM (active)	
COc1ccc2c(c1)CC[C@H]1[C@@H]2CC[C@]2(C)[C@@H](NCCCCCCN3C(=O)C=CC3=O)CC[C@H]12	inactive	
CCc1cc(-c2n[nH]c(C)c2-c2ccc3c(c2)OCCO3)c(O)cc1O	9.35 µM (active)	
CN[C@@H](C)[C@H]1[C@H](O)C[C@@]2(C)[C@@H]3CC[C@H]4C(C)(C)[C@@H](NC)CC[C@@]45C[C@@]35CC[C@]12C	inactive	
CO[C@H]1O[C@@H]2O[C@@]3(C)CC[C@@H]4[C@@H](C)CC[C@@H]([C@H]1C)[C@@]24OO3	inactive	
CS(=O)(=O)c1ccc(C2=C(c3ccccc3)C(=O)OC2)cc1	inactive	
OCCn1cc(-c2ccc3c(c2)CCC3=NO)c(-c2ccncc2)n1	inactive	
CC[C@H](C)C(=O)O[C@H]1C[C@H](O)C=C2C=C[C@H](C)[C@H](CC[C@@H](O)C[C@@H](O)CC(=O)O)[C@H]21	inactive	
CC1C(=O)OC2C(O)C34C5CC(C(C)(C)C)C36C(OC(=O)C6O)OC4(C(=O)O5)C12O (stereo not given)	inactive	
Cc1ccc(NC(=O)Nc2cc(C(F)(F)F)ccc2F)cc1Nc1ccc2c(c1)NC(=O)C2=Cc1ccc[nH]1	10.5 µM (active)	
Cc1cnc(-c2cc(N3CCN(C(=O)CCS(C)(=O)=O)CC3)ncc2Cl)c(C)c1	inactive	
O=C(CO)N1CCC(c2[nH]nc(-c3ccc(Cl)cc3)c2-c2ccncn2)CC1	inactive	
CNc1nc(Nc2ccc(C(=O)N3CCOCC3)cc2OC)ncc1Cl	inactive	
CN1c2ccccc2C(=O)N2CCc3c([nH]c4ccccc34)C21 (stereo not given)	inactive and 1.84 µM (active)	
CO[C@H]1C=CO[C@@]2(C)Oc3c(C)c(O)c4c(O)c(c(C=NN5CCN(C)CC5)c(O)c4c3C2=O)NC(=O)C(C)=CC=C[C@H](C)[C@H](O)[C@@H](C)[C@@H](O)[C@@H](C)[C@H](OC(C)=O)[C@H]1C		0.164% [at 9.29 µM] (inactive)

Compound	Potency	activity change, negative = cytotoxicity
COc1c(C)c2c(c(O)c1CC=C(C)CCC(=O)OCCN1CCOCC1)C(=O)OC2	7.43 µM (active)	
COc1cc([C@H]2Oc3cc([C@H]4Oc5cc(O)cc(O)c5C(=O)[C@H]4O)ccc3O[C@H]2CO)ccc1O	inactive	
CC(C)n1c(C=C[C@H](O)C[C@H](O)CC(=O)O)c(-c2ccc(F)cc2)c2ccccc21	11.8 µM (active)	
c1cc(OCCN2CCCCC2)cc(-c2n[nH]c3ccc(-c4ncn[nH]4)cc23)c1	inactive	
Cc1cc(C(C)Nc2ccccc2)c2nc(N3CCOCC3)cc(=O)n2c1 (stereo not given)	inactive	
CC(C)N(CCCNC(=O)Nc1ccc(C(C)(C)C)cc1)C[C@H]1O[C@@H](n2cc(Br)c3c(N)ncnc32)[C@H](O)[C@H]1O	inactive	
Cc1ccc2c(=O)c3cccc(CC(=O)O)c3oc2c1C	inactive	
COc1cc2ncn(-c3cc(OCc4ccccc4S(C)(=O)=O)c(C#N)s3)c2cc1OC	inactive	
O=C(NC[C@H](O)CO)c1ccncc1Nc1ccc(I)cc1F	inactive	
CN(C)CCOc1ccc(C(=C(CCCl)c2ccccc2)c2ccccc2)cc1	inactive	
CCOC(=O)[C@H]1O[C@H]1C(=O)N[C@@H](CC(C)C)C(=O)NCCC(C)C	inactive	
Oc1ccc(C=Cc2cc(O)cc(O)c2)cc1	inactive	
Cc1ccc2c(c1)c1c(n2CCc2ccc(C)nc2)CCN(C)C1	inactive	
N#CC(c1ccnc(NCCc2cccnc2)n1)c1nc2ccccc2s1 (stereo not given)	inactive	
CN(C)c1nc(Cc2ccc(NC(=O)c3ccc(C(F)(F)F)cc3)cc2)nc(N(C)C)c1CC(=O)O	inactive	
CC(C)CNc1ccnc(NCc2csc(-c3ccccc3)n2)n1	18.7 µM (active) and 10.3 µM (active)	
O=C(O)C1=CO[C@@H](O[C@@H]2O[C@H](CO)[C@H](O)[C@H](O)[C@H]2O)[C@@H]2C(CO)=CC[C@H]12	inactive	
O=C1C(c2c(O)[nH]c3ccccc23)=Nc2ccccc21	inactive	
O=C1CCCC(=O)C1C(=O)c1ccc(C(F)(F)F)cc1[N+](=O)[O-]	inactive	
CCCCC[C@H](O)C=C[C@H]1[C@H](O)CC(=O)[C@H]1CC=CCCCC(=O)O	inactive	
